# Test results as given in PubChem BioAssay (NCI).
# Compounds without any hit were thinned out: in the full panel of roughly 83,000, 20% have a hit.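 Interpretation: 100, growth as untreated; towards 0, rising growth inhibition; 0, no net growth; 0 to -100, cell death. Compounds scoring below 10 were considered active.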 A number with no mark means an inactive call. The source made the active and inactive calls.
# Legend:
# Experiment in all cases: NCI-60 one-dose screen, 48 h (100 = growth as untreated, 0 = no growth, -100 = all killed)
# Details in all cases: 10 µM unless noted
# [1] = test system: SR leukemia
# [2] = test system: RPMI-8226 leukemia
# [3] = test system: OVCAR-8 ovarian
# [4] = test system: OVCAR-5 ovarian
# [5] = test system: OVCAR-4 ovarian
# [6] = test system: SK-OV-3 ovarian
# [7] = test system: IGROV1 ovarian
# [8] = test system: OVCAR-3 ovarian
# [9] = test system: NCI/ADR-RES ovarian
# [10] = test system: T-47D breast
# [11] = test system: BT-549 breast
# [12] = test system: MDA-MB-435 melanoma
# [13] = test system: SW-620 colon
# [14] = test system: MCF7 breast
# [15] = test system: HCT-116 colon
# [16] = test system: HCC-2998 colon
# [17] = test system: KM12 colon
# [18] = test system: HS 578T breast
Compound,growth [1],growth [2],growth [3],growth [4],growth [5],growth [6],growth [7],growth [8],growth [9] [%],growth [10],growth [11],growth [12],growth [13],growth [14],growth [15],growth [16],growth [17],growth [18] [%]
O=C(O)c1cccc(-n2ncc(Cl)c(Cl)c2=O)c1,102%,93.8%,107%,106%,91.1%,106%,130%,118%,110,102%,105%,93.2%,113%,74.8%,105%,108%,77.2%,
COc1ccc(/C=C\C(=O)/C=C/c2ccc(OC)cc2)cc1,17.7%,-20% (active),101%,107%,88.6%,104%,92.3%,85.1%,99.2,80.1%,48.5%,-30.4% (active),,11%,-96.6% (active),-16% (active),4.59% (active),
N#CC1(O)CCCCC1,91.6%,105%,94.3%,98.2%,126%,93.6%,101%,104%,94,103%,93.9%,99.3%,,,103%,93.3%,102%,
O=Cc1ccc(F)cc1,111%,105%,103%,102%,106%,109%,95.2%,111%,107,94.6%,100%,97.9%,,92.6%,101%,104%,109%,
O=C(O)c1ccc([N+](=O)[O-])cc1S(=O)(=O)O,110%,99.5%,99.5%,106%,116%,103%,108%,,104,,108%,108%,105%,104%,95.6%,97.8%,104%,100
Nc1c(O)c(S(=O)(=O)O)c(O)c2c1C(=O)c1ccccc1C2=O,13.8%,11.5%,27.8%,42.8%,26.1%,22.9%,19.2%,,17.8,23.5%,40%,21.3%,15.6%,13.8%,7.87% (active),31.8%,5.95% (active),59.7
CSc1nc2[nH]ncc2c(=O)[nH]1,95%,119%,106%,97.7%,123%,107%,112%,97.3%,99.1,,88.9%,103%,95.4%,98.1%,98.1%,108%,,
CC(O)C(F)(F)C(F)(F)C(F)(F)F (stereo not given),97.6%,128%,110%,98.7%,103%,118%,114%,,110,110%,107%,110%,,101%,100%,111%,114%,105
CC1CCC(C(C)(C)[N+](C)(C)C)CC1 (stereo not given),94%,102%,100%,104%,98.9%,102%,115%,,107,98.8%,92.6%,108%,105%,94.4%,98.4%,93.7%,99.7%,
C=CCC(OC(C)=O)c1ccc(C(C)C)cc1 (stereo not given),116%,108%,105%,109%,113%,115%,123%,,107,115%,,124%,107%,113%,110%,103%,114%,109
C=COC(=O)CCOCC(CC)CCCC (stereo not given),99.2%,53.2%,114%,103%,96.2%,113%,105%,,105,95.9%,93.6%,99.2%,105%,96.3%,101%,105%,99.9%,105
CC(=O)c1cc(O)ccc1O,94.2%,119%,95.9%,99.9%,108%,107%,117%,,,108%,90.9%,108%,114%,101%,103%,98.9%,,110
Clc1ccc(C(SCc2ccccc2)SCc2ccccc2)cc1,81%,83%,95.5%,93.3%,89%,94.9%,93.2%,,98.9,79%,103%,97.9%,89.4%,93.8%,76.3%,120%,85.1%,93.4
O=Cc1ccc(Cl)c(Cl)c1,98%,105%,101%,99.8%,95.8%,112%,83.7%,116%,95.4,115%,,110%,118%,98.4%,107%,97.2%,113%,
CCCCOC(=O)c1ccccc1O,154%,16.5%,107%,101%,105%,110%,118%,,110,107%,109%,97.5%,101%,98%,109%,122%,106%,103
O=C1C=CC(=O)C2=C1CCCC2,68.1%,72.4%,95.1%,108%,88%,89.4%,80.5%,89%,,85.3%,91.6%,102%,,70.6%,91.8%,123%,92.3%,
CCC12OC(COc3ccccc3)CN1CCN2c1ccccc1 (stereo not given),96.9% [100 µM],94.4% [100 µM],96.5% [100 µM],98% [100 µM],95.5% [100 µM],106% [100 µM],93.4% [100 µM],110% [100 µM],,90.4% [100 µM],105% [100 µM],98.6% [100 µM],103% [100 µM],92.5% [100 µM],102% [100 µM],115% [100 µM],98.9% [100 µM],
CC(C)OCC(CCl)OC(=O)Nc1ccccc1 (stereo not given),117%,109%,97.9%,104%,101%,97.6%,105%,,107,100%,110%,107%,112%,96.9%,108%,95.6%,96.6%,114
Nc1cc(F)ccc1[N+](=O)[O-],114%,106%,118%,97.4%,106%,114%,98.4%,,107,104%,103%,111%,104%,97.6%,97.9%,102%,104%,98.7
O=C(NC1CCCCC1)c1ccc(Cl)cc1,103%,105%,105%,99.5%,108%,114%,103%,,101,85.1%,,105%,103%,104%,106%,106%,102%,106
Cc1ccc(Cc2ccc(C)cc2)cc1,102%,106%,102%,99.1%,109%,97.2%,103%,,108,101%,91.2%,97.5%,102%,99.4%,107%,100%,99.4%,105
